“And” between values parts separate entries of the source, which are not always exact repeats. Identical values can stand only once. The source made the active and inactive calls.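 How the source made its calls, unless noted: active means thallium flux through the channel raised or lowered by more than 3 SD from vehicle-only wells, actives on both sides; inactive means the rest.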
Tests used:
[1] = tested on: Hepatitis C virus NS3 helicase; assay: HCV NS3 helicase inhibitors, primary screen, biochemical, fluorescence polarization, NIH Clinical Collection (AID 743270; call rule not given here); conditions: NS3 helicase binding to Cy5-dT15 DNA, stronger effect = higher value, concentration not given here
[2] = biological target: Single-stranded DNA-binding protein (Escherichia coli (strain K12)) (UniProt P0AGE0); assay: E. coli SSB displacement from DNA, counter-screen for HCV NS3 helicase inhibitor project, biochemical, fluorescence polarization, NIH Clinical Collection (AID 743271; in the data active means inhibition above about 28%); conditions: stronger effect = higher value, concentration not given here
[3] = fluorescence interference in NS3h assay format, artefact control for HCV NS3 helicase inhibitor project, biochemical, NIH Clinical Collection (AID 743272; call rule not given here;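 further: HCV NS3 helicase with a Cy5 labelled single stranded DNA probe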); conditions: fluorescence interference counterscreen, stronger effect = lower value
[4] = stimulators of nuclear beta-catenin in C2C12, primary screen, imaging, WNT3A-conditioned medium, mouse C2C12, NPC library (AID 1117326; in the data active means nuclear beta-catenin stimulation mostly above about 4.2%, no sharp cut-off; inactive means mostly below about 10%); conditions: stronger effect = higher value
[5] = stimulators of insulin release from INS-1E, primary screen, cell-based, 5 mM glucose, NPC library (AID 1117329;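 active means compound raises insulin release from rat beta cells at 5 mM glucose, no numeric limit stated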); conditions: rat INS-1E insulin secretion, at 10 µM, stronger effect = higher value
[6] = growth inhibition of GSK3B-pretreated HCT116 cells – cell-based, CellTiter-Glo, 0.2 to 20 µM (AID 1117336;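 active means compounds lowering colon cancer cell viability after pretreatment blocking the GSK3B kinase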); conditions: HCT116 viability after GSK3B inhibitor, at 20 µM, stronger effect = higher value
[7] = inhibition of endothelial tube formation, primary screen, imaging, VEGF stimulated, CD31 staining, tube area, NPC library (AID 1117340;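 active means compound that reduces growth-factor-driven endothelial tube area in a mixed cell culture, no cutoff stated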); conditions: VEGF-stimulated ADSC/ECFC co-culture, at 10 µM, stronger effect = higher value
[8] = glucagon-like peptide 1 release enhancers, primary assay, NCI-H716 cell line, NPC library (AID 1117341;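 active means compound raises GLP1 secretion from the human gut endocrine cells, with no numeric limit stated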); conditions: NCI-H716 cells, at 10 µM, stronger effect = higher value
[9] = HCT116 colon cancer cell growth inhibition, primary screen, CellTiter-Glo luminescence, NPC library (AID 1117342;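 active means compounds that lower survival of HCT116 colon cancer cells in the luminescence readout, no numeric limit stated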); conditions: at 20 µM (top of the series)
[10] = CellTiter-Glo luminescent readout of SW480 viability loss, NPC library primary (AID 1117343;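 active means compounds that lower viability of the colon cancer cells in the luminescence readout, with no numeric limit stated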); conditions: CellTiter-Glo luminescence; at 20 µM (top of the series)
[11] = decreased DLD-1 cellular survival, CellTiter-Glo luminescent readout, NPC compound collection, primary HTS (AID 1117346;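 active means compounds that lower survival of DLD-1 colon cancer cells in the luminescence readout, no cutoff given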); conditions: DLD-1 viability, CellTiter-Glo luminescence; at 20 µM (top of the series)
[12] = biological target: 6-phosphogluconate dehydrogenase, decarboxylating (Homo sapiens) (UniProt P52209); assay: 6PGD enzyme inhibitors, primary screen, biochemical, human, recombinant enzyme, NADPH absorbance (AID 1159550;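 active means at least 20% inhibition of 6-phosphogluconate dehydrogenase activity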); conditions: recombinant 6PGD, NADPH absorbance 341 nm; at 10 µM; stronger effect = higher value
6-phosphogluconate dehydrogenase, decarboxylating (Homo sapiens), sequence (P52209 whole entry, looked up): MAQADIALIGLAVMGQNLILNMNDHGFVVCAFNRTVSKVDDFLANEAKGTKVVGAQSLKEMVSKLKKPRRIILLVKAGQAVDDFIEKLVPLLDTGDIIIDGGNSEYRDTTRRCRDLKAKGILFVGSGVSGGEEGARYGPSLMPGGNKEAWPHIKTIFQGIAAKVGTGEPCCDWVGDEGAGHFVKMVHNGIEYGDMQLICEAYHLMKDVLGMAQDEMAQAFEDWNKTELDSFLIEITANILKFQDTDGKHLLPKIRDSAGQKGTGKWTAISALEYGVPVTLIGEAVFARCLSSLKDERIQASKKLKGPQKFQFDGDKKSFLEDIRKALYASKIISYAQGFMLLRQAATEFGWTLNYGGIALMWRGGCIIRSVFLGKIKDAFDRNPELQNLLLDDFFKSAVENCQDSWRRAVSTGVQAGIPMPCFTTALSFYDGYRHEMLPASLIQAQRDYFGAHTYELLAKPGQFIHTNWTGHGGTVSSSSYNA

[13] = differential killing of epithelial or mesenchymal cells, primary screen, imaging, PC-3E GFP, TEM4-18 mCherry, co-culture (AID 1345086;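 active means compounds killing one labelled cell type while sparing the other, by normalised counts and ratio limits, not self-fluorescent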;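 on all read-outs here: cells exposed to compound for 72 h before imaging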;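 on red/green cell ratio (normalised): normalised mesenchymal count divided by normalised epithelial count so high means epithelial killing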); conditions: imaging cell counts, at 1 µM; for red/green cell ratio (normalised): actives lie on both sides, counts scaled to control wells, 1 = unselective
[14] = sensitizers of A549 cells to miR-34 induction, primary screen, imaging, A549 dox-inducible miR-34, nuclei and caspase counts (AID 1347080;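 active means compounds whose cell count with miR-34 switched on is under 0.7 times the count with it off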); conditions: A549 miR-34 inducible, Hoechst nuclei count, 48 h
[15] = survival rescue of mitochondrial mutant cells in low glucose, primary screen, MELAS cybrids, Rieske KO mouse fibroblasts, CellTiter-Glo (AID 1508586;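 active means mean z-score across replicates of 1.96 or higher in either the MELAS or the Rieske mutant cell line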;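 further: z relative to plate mean and SD of compound and empty wells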)
[16] = biological target: NAD(+) hydrolase SARM1 (Homo sapiens) (UniProt Q6SZW1); assay: SARM1 TIR NADase inhibitors, cell lysate, NAD-Glo luminescence (AID 1508614;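 active means compound whose remaining NAD level is above about 45 nM, limit read from the data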); conditions: SAM-TIR HEK293T lysate NADase, at 1 µM, stronger effect = higher value
NAD(+) hydrolase SARM1 (Homo sapiens), sequence (Q6SZW1 whole entry, looked up, the tested form may be a part): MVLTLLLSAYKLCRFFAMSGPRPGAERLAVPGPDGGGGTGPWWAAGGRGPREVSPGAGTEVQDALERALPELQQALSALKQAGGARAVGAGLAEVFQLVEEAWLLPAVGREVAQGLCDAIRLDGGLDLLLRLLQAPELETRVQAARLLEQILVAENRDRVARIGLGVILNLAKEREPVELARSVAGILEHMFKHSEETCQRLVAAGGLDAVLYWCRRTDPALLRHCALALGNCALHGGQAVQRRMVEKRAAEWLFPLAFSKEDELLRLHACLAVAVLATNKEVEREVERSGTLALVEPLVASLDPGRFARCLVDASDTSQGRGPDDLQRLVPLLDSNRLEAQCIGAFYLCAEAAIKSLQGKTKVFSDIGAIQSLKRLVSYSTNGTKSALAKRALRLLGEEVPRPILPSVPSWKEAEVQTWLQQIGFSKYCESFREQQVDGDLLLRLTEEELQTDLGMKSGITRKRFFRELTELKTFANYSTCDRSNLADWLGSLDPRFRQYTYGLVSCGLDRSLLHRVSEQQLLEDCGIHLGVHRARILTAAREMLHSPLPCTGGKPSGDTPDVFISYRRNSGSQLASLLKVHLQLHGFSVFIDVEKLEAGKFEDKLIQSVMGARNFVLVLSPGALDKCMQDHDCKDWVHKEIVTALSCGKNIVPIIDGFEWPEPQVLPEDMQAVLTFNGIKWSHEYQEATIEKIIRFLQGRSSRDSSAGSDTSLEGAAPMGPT

[17] = biological target: Mitogen-activated protein kinase 7 (Homo sapiens) (UniProt Q13164); assay: ERK5 transactivation activators in reporter cells, primary screen, cell-based, HTS (AID 1508626;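 active means luciferase signal above three times the same-plate solvent-only control wells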;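 further: luciferase driven by Gal4-ERK5 fusion binding five Gal4 sites before minimal TATA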); conditions: HeLa Gal4-ERK5 transactivation, 18 h, at 5 µM, stronger effect = higher value
Mitogen-activated protein kinase 7 (Homo sapiens), sequence (Q13164 whole entry, looked up, the tested form may be a part): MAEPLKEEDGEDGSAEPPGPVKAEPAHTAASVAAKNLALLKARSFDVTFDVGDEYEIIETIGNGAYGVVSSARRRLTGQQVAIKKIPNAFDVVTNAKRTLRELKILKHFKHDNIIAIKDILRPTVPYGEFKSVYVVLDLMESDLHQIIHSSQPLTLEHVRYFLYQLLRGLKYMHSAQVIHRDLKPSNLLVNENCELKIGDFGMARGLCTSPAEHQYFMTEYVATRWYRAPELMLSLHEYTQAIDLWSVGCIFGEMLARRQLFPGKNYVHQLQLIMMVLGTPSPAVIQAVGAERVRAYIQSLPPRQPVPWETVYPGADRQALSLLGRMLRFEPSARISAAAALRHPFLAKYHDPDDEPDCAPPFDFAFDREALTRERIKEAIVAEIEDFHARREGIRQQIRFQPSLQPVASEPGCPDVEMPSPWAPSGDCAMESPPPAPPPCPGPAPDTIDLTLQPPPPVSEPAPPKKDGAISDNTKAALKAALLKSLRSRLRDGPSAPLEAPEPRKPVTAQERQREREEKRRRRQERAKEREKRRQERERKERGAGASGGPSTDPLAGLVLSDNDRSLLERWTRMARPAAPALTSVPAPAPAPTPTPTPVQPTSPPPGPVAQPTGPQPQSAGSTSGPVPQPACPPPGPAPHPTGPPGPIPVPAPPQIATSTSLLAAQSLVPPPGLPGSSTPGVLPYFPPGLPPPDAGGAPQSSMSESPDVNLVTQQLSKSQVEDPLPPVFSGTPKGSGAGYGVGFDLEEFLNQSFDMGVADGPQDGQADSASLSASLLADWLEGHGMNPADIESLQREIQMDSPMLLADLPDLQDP

[18] = tested on: F380Y; assay: modulators of BK channel variants, profiling panel, selectivity assay, cell-based, U2OS BacMam, thallium flux, beta subunits (AID 1259406); conditions: at 30 µM;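 further: initial slope of Thallos dye fluorescence rise after thallium is added; log ratio against the mean of 0.3% DMSO vehicle wells on the same plate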
[19] = tested on: F380Y/beta2Delta; assay: as above; conditions: at 30 µM
[20] = biological target: Calcium-activated potassium channel subunit alpha-1 (Homo sapiens) + Leucine-rich repeat-containing protein 26 (Homo sapiens) (UniProt Q12791+Q2I0M4); assay: as above; conditions: F380Y/Slo1WT/gamma1, at 30 µM
Calcium-activated potassium channel subunit alpha-1 (Homo sapiens) + Leucine-rich repeat-containing protein 26 (Homo sapiens), sequence (Q2I0M4 whole entry, looked up, one chain of several): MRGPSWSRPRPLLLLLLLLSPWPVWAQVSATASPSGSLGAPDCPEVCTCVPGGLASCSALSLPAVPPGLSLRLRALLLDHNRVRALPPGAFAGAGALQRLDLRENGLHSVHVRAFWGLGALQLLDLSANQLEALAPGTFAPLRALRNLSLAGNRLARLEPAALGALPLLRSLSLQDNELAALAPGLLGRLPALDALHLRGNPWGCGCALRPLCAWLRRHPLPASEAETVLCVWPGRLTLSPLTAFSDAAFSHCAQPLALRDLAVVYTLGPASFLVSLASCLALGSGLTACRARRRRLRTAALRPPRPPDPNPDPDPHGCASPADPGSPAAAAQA

[21] = measured here: epithelial PC-3E GFP cell survival
[22] = measured here: mesenchymal TEM4-18 mCherry cell survival
[23] = measured here: total cells without miR-34 induction
[24] = MELAS cybrid survival, CellTiter-Glo 48 h, stronger effect = higher value
[25] = Rieske KO mouse fibroblast survival, CellTiter-Glo 72 h

C=C(CC)C(=O)c1ccc(OCC(=O)O)c(Cl)c1Cl
10500 and 9830 and 12200: cell count [14, 23]
0.9: normalised cell number [13, 22]
active: tube area decrease [7] 52.6% | viability decrease (inhibition) [10] 122%
-0.298 and 0.189: z-score [15, 25]
1.4%: nuclear beta-catenin stimulation ([4]; stimulation, at 2 µM)
0.92: normalised cell number [13, 21]
inactive: inhibition [1] -4.09% | inhibition [2] 2.57% | fluorescence ratio [3] 0.9 | nuclear beta-catenin stimulation ([4]; at 10 µM) 3% | insulin secretion stimulation [5] -2.5% | viability decrease [6] 24.9% | GLP1 secretion stimulation [8] 3.1% | inhibition of viability [9] -25.8% | viability decrease (inhibition) [11] 14.8% | inhibition [12] 9.98% | red/green cell ratio (normalised) [13] 0.98 | z-score [15, 24] 0.232 and -0.08 | remaining NAD [16] 10 nM | luciferase signal [17] 64 AU | log fold change Tl+ flux [18] -0.0103 | log fold change Tl+ flux [19] -0.0325 | log fold change Tl+ flux [20] 0.0507

CC(CN1c2ccccc2Sc2ccccc21)N(C)C (stereo unspecified)
1.17: normalised cell number [13, 21]
-0.152 and -0.842 and 0.0934: z-score [15, 25]
1.05: normalised cell number [13, 22]
-0.4%: nuclear beta-catenin stimulation ([4]; stimulation, at 2 µM)
inactive: inhibition [1] -5% | inhibition [2] 3.34% | fluorescence ratio [3] 0.93 | nuclear beta-catenin stimulation ([4]; at 10 µM) 0% | insulin secretion stimulation [5] 7.9% | viability decrease [6] 28.6% | tube area decrease [7] 14.2% | GLP1 secretion stimulation [8] 5.7% | viability decrease (inhibition) [11] 28.8% | inhibition [12] 7.15% | red/green cell ratio (normalised) [13] 0.9 | z-score [15, 24] -0.251 and 0.0297 and -0.48 | remaining NAD [16] 10 nM | luciferase signal [17] 144 AU | log fold change Tl+ flux [20] -0.00524
active: inhibition of viability [9] 76.9% | viability decrease (inhibition) [10] 110% | log fold change Tl+ flux [18] 0.2 | log fold change Tl+ flux [19] 0.393

CN(C)CCOC(C)(c1ccccc1)c1ccccn1 (stereo unspecified)
inactive: inhibition [1] -0.4% | inhibition [2] -0.87% | fluorescence ratio [3] 1.06 | nuclear beta-catenin stimulation ([4]; at 10 µM) 1.1% | insulin secretion stimulation [5] 11.2% | viability decrease [6] 7.4% | tube area decrease [7] -15.5% | GLP1 secretion stimulation [8] 1% | inhibition of viability [9] 22.7% | viability decrease (inhibition) [10] 28.1% | viability decrease (inhibition) [11] -4.8% | inhibition [12] 1.67% | red/green cell ratio (normalised) [13] 1.11 | z-score [15, 24] 0.438 and -0.212 and 0.265 | remaining NAD [16] 10 nM | luciferase signal [17] 124 AU | log fold change Tl+ flux [18] -0.0291 | log fold change Tl+ flux [19] -0.0218 | log fold change Tl+ flux [20] -0.0144
1.38: normalised cell number [13, 21]
1.53: normalised cell number [13, 22]
-0.4 and -0.135 and 0.109: z-score [15, 25]
-0.9%: nuclear beta-catenin stimulation ([4]; stimulation, at 2 µM)

CN(C)CCC[C@@]1(c2ccc(F)cc2)OCc2cc(C#N)ccc21
1.13: normalised cell number [13, 21]
-0.0102 and -1.12: z-score [15, 25]
inactive: inhibition [1] -1.98% | inhibition [2] 6.83% | fluorescence ratio [3] 0.96 | nuclear beta-catenin stimulation ([4]; at 10 µM) 2.2% | viability decrease [6] 4.6% | tube area decrease [7] 3.6% | GLP1 secretion stimulation [8] 10.5% | inhibition of viability [9] -13.4% | viability decrease (inhibition) [11] 24.4% | inhibition [12] 8.36% | red/green cell ratio (normalised) [13] 0.99 | fold change ([14]; stronger effect = lower value, cell number ratio, induced over uninduced) 1.02 and 0.891 | z-score [15, 24] -0.471 and -0.676 | remaining NAD [16] 10 nM | log fold change Tl+ flux [18] 0.0406 | log fold change Tl+ flux [19] 0.0188 | log fold change Tl+ flux [20] -0.0413
1.12: normalised cell number [13, 22]
-0.7%: nuclear beta-catenin stimulation ([4]; stimulation, at 2 µM)
active: insulin secretion stimulation [5] 31.7% | viability decrease (inhibition) [10] 66.3%
9420 and 10600: cell count [14, 23]
2.21 and 1.15: fold change ([14]; measured here: relative caspase fold change +Dox/-Dox)
9600 and 9400: cell count ([14]; measured here: total cells with miR-34 induction, stronger effect = lower value)

— PubChem BioAssay
